Results from PubChem BioAssay AID376 (PDSP, 2006).
About 250 (12%) of roughly 2,000 compounds were called active. This excerpt belongs to a sample that is enriched for actives. A number with no mark means an inactive call. No stated cut-off is given here; in the data, active means hERG blockade below about -20% or above about 20%; inactive means in between.

biological target: Voltage-gated inwardly rectifying potassium channel KCNH2 (Homo sapiens) (UniProt Q12809); test: modulators of KCNH2 ion channel function, cellular (AID 376); conditions: hERG-expressing cells, channel activity single-concentration screen; concentration not given here;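 further: 0% = buffer alone and 100% = reference blocker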
Sequence (Q12809 whole entry, looked up): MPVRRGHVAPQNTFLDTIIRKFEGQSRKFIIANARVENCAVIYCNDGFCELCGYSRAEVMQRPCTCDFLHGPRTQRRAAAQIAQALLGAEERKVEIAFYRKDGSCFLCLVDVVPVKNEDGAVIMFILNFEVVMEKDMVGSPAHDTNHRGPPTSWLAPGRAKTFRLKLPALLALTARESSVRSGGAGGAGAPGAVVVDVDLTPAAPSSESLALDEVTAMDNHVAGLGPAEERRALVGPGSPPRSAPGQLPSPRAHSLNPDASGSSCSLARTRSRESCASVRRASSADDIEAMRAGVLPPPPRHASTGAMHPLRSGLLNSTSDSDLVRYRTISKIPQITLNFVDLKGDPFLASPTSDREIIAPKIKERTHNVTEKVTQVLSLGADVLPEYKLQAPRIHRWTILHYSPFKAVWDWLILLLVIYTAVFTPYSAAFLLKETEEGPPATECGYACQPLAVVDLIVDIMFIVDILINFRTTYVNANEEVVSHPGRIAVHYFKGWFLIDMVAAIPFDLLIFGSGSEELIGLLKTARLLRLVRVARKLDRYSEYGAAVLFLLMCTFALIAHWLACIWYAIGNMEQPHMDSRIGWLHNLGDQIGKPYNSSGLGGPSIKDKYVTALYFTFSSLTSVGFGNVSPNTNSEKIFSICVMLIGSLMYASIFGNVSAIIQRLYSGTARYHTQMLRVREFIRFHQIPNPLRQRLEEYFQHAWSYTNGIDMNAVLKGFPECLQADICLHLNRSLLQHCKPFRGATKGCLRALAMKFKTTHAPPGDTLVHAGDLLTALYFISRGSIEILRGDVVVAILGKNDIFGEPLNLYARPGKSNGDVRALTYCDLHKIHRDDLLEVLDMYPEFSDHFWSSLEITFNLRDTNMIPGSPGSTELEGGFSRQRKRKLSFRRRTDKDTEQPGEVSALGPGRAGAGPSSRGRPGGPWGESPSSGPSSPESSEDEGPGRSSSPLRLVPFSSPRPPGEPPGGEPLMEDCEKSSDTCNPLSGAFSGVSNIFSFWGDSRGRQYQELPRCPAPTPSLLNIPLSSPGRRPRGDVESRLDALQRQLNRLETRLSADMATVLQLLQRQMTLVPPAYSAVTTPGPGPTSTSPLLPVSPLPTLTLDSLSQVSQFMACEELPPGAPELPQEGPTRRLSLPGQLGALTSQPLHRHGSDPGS

`CSc1ccc2c(c1)c(CCN)c(C)n2Cc1ccccc1Cl` was tested, and the hERG blockade was 102% (active).
In the case of `CC1=NN(c2ccccc2)C(=O)C1N=Nc1ccc([As](=O)(O)O)c(O)c1` (stereo not given), the hERG blockade is reported as 32.9% (active).
With `Cc1c(C(C)C2NCC(C)CC2O)ccc2c1CC1C2CC=C2CC(O)CCC21C` (stereo not given) the hERG blockade was 75.5% (active).
In the case of `NCCSC(c1ccccc1)c1ccccc1`, the hERG blockade is reported as 21.8% (active).
With `C[n+]1c(C=Cc2ccc(O)c3ncccc23)[se]c2ccccc21` the hERG blockade was 24% (active).
`COc1cccc2c1C(=O)c1c(O)c3c(c(O)c1C2=O)CC(O)(C(C)=NO)CC3OC1CC(N)C(O)C(C)O1` (stereo not given) was tested, and the hERG blockade was 36.3% (active).
In the case of `COc1cc(O)c2c(O)c3c(c4c2c1C1(C4)C(C)=CCCC1(C)C)C(O)C1(O)CC(=O)C(C(N)=O)=C(O)C1(O)C3=O` (stereo not given), the hERG blockade is reported as 24.7% (active).
In the case of `O=C(O)CNC(=O)c1ccc([As](=O)(O)O)cc1`, the hERG blockade is reported as -21.5% (active).
With `NCCc1c[nH]c2ccc(OC(=O)C(=O)O)cc12` the hERG blockade was -28.9% (active).
For `O=C(O)C(O)(c1ccc(-c2ccccc2)cc1)c1ccc(-c2ccccc2)cc1`, the hERG blockade was 33.6% (active).
With `O=C(CC(c1ccccc1)c1c(O)c2ccccc2oc1=O)c1ccccc1` (stereo not given) the hERG blockade was 22.2% (active).
`O=C(CCN1CC2CCC(CC2)C1)c1cccs1` was tested, and the hERG blockade was 29.2% (active).
For `O=C(c1ccccc1)C1C(c2ccccc2[N+](=O)[O-])N1C1CCCCC1` (stereo not given), the hERG blockade was 24.1% (active).
With `CS(=O)(=O)OC1CN2CCC1CC2` (stereo not given) the hERG blockade was -24.5% (active).
For `c1ccc2c(c1)Sc1ccccc1N2CC1CN2CCC1CC2` (stereo not given), the hERG blockade was 69.3% (active).
With `CC1(C)N=C(N)N=C(N)N1c1cccc(C(=O)Nc2ccc(S(=O)(=O)F)cc2)c1` the hERG blockade was 24.1% (active).
For `COc1cc2cc(c1Cl)N(C)C(=O)CC(OC(=O)C(C)C)C1(C)OC1C(C)C1CC(O)(NC(=O)O1)C(OC)C=CC=C(C)C2` (stereo not given), the hERG blockade was 33% (active).
With `Oc1cccc2cccnc12` the hERG blockade was -22.9% (active).
In the case of `CN(C)CCCNc1c2c(nc3ccc(Cl)cc13)CCCC2`, the hERG blockade is reported as 65.9% (active).
For `CCC1CN2CCc3cc(OC)c(OC)cc3C2CC1CC1NCCc2c1[nH]c1ccc(O)cc21` (stereo not given), the hERG blockade was 35.8% (active).

Point of comparison: `O=C(O)c1cccc([As]=[As]c2cccc(C(=O)O)c2)c1` (stereo not given), hERG blockade -10.8%. Against it:
- Cn1c(=O)c2[nH]cnc2n(C)c1=O.[CH2-]C(Cc1cccc2cc(C(=O)O)c(=O)oc12)OC.[Hg+2].[OH-] (stereo not given) — higher, -6.48%
- Nc1nc(N)c(N=Nc2ccc([As](=O)(O)O)c(O)c2)c(N)n1 — higher, -5.01%
- O=C(O)CC1NCc2cc3ccccc3nc21 (stereo not given) — lower, -11.4%
- O=P(O)(OP(=O)(O)c1ccccc1)c1ccccc1 (tested in a mixture with another compound) — higher, -3.18%
- Nc1nnnn1CCO — higher, -1.1%
- CC1CCC2(NC1)OC1CC3C4CC=C5CC(O)CCC5(C)C4CCC3(C)C1C2C (stereo not given) — higher, 5.44%
- CC1=C2C(=O)C3C(CC=C4CC(O)CCC43C)C2CCC12OC1CC(C)CNC1C2C (stereo not given) — higher, 18.8%
- COC([CH2][Hg][n]1cnc2c1c(=O)n(C)c(=O)n2C)CN1C(=O)c2ccccc2S1(=O)=O (stereo not given) — lower, -10.9%
- O=P(O)(O)c1ccccc1 (tested in a mixture with another compound) — higher, -2.7%
- O=C(O)CSCC(=O)O — higher, -1.83%
- CC(Br)C(=O)NC(CO)C(=O)O (stereo not given) — higher, 16.5%
- O=C(Nc1cc[c]([Sb](=[O])([OH])[OH])cc1)c1ccccc1 — higher, 5.03%
- Nc1ccc(S(=O)(=O)c2ccc(NCN3C(=O)NC(=O)C(=O)C3=O)cc2)cc1 — higher, 20%
- O=P(O)(O)CCP(=O)(O)O — higher, -9.16%
- CCOC(=O)C1C(O)CC2c3ccccc3-c3ccccc3C21 (stereo not given) — higher, -9.9%
- COc1cc2c(cc1OC)C13CC[N+]4(C)CC5=CCOC6CC(=O)N2C1C6C5CC34O (stereo not given) — higher, 0.126%
- Nc1c(C(=O)Nc2ccc([As](=O)(O)O)cc2)cnc2nnnn12 — higher, 6.38%
- COC(=O)C1C(=O)C(C(=O)OC)C2CCC1N2C (stereo not given) — higher, -6.77%
- O=[As](O)(O)c1ccc2nc3cc([As](=O)(O)O)ccc3nc2c1 — higher, 6.6%
- CCSCCC(N)C(=O)O (stereo not given) — higher, -2.21%
- CC(CN(C)C)C(C#N)(c1ccccc1)c1ccccc1 (stereo not given) — higher, 3.3%
- NC(CP(=O)(O)O)C(=O)O (stereo not given) — higher, 0.269%
- CC(O)CN(CCN(CC(C)O)CC(C)O)CC(C)O.O=[N+]([O-])[O-].[Cu+2] (stereo not given) — higher, 13.4%
- CC12CN(CC[N+](C)(C)C)CC1(C)C1CCC2O1 (stereo not given) — higher, -0.461%
- Cc1ccc(OP(=O)(Oc2ccc(C)cc2)N2C=Cc3ccccc3C2C#N)cc1 (stereo not given) — higher, 0.907%
- Cc1ccc(S(=O)ON2CCC(C(=O)O)(c3ccccc3)CC2)cc1 (stereo not given) — higher, 4.76%
- Nc1nc(N)c(N=Nc2ccc([As](=O)(O)O)cc2)c(=O)[nH]1 — higher, 13.9%
- N#CCCCC[N+]12CN3CN(CN(C3)C1)C2 — higher, 6.19%
- Nc1cc[c]([Hg])cc1.Nc1nc2c(ncn2C2OC(CO)C(O)C2O)c(=[SH+])[nH]1 (stereo not given) — higher, 2%
- NNc1c(C(N)=O)c2c(N)ncnc2n1C1OC(CO)C(O)C1O (stereo not given) — higher, 6.28%
- O=[As](O)(O)c1ccc(Cc2ccc([As](=O)(O)O)cc2)cc1 — higher, -1.48%
- NC(=O)c1ccc(C(=O)Nc2ccc([As](=O)(O)O)cc2)cc1 — higher, 8.1%
- CC1=NN(c2ccc(S(=O)(=O)O)cc2C)C(=[OH+])C1N=Nc1cc(S(=O)(=O)[O-])ccc1C(=O)O.[Cr].[OH-] (stereo not given) — higher, -5.52%
- Oc1ccc(CCNCc2cc3c(cc2Br)OCO3)cc1 — higher, -0.605%
- O=C(O)C(Br)C(Br)C(=O)O (stereo not given) — higher, 10.9%
- NC(CCP(=O)(O)O)C(=O)O (stereo not given) — higher, 5.51%
- CC1CCC2(O)C3(C)CC4(O)OC2(C1O)C1(O)C3(O)C(OC(=O)c2ccc[nH]2)C(O)(C(C)C)C41C (stereo not given) — higher, 2.45%
- CC(C)c1ccc(C(O)(C(=O)O)c2ccc(C(C)C)cc2)cc1 — higher, 7.38%
- CC(=O)OC1CCC2(C)C(CCC3C2CC(=O)C2(C)C3CC(N3CC3)C2C(C)=O)C1 (stereo not given) — higher, 2.23%
- CCc1ccc(CCN2CCCCC2)nc1 — higher, -0.853%
- CC(C)c1ccc(C(c2c(O)c3ccccc3oc2=O)c2c(O)c3ccccc3oc2=O)cc1 — higher, 15.3%
- Nc1ccccc1O.O.O=C(O)C1[O][Sb][O]C1C(=O)O (stereo not given) — higher, 16.3%
- [N-]=[N+]=CC(=O)CCC(N)C(=O)O (stereo not given) — higher, 2.68%
- NC(CCl)=NC1CN2CCC1CC2 (stereo not given) — higher, -4.96%
- O=[As](O)(O)c1ccc(N=Nc2ccc(O)cc2)cc1 — higher, -7.36%
- CCCOC(=O)C1C2CCC(O2)C1C(=O)O (stereo not given) — higher, 8.66%
- Oc1ccc(C(O)C2CCCCN2)cc1O (stereo not given) — higher, 1.5%
- Cc1ccc(S(=O)(=O)OC2CN3CCC2CC3)cc1 (stereo not given) — higher, 2.18%
- CN(C)CCC(C#N)(c1ccccc1)c1ccccc1 — higher, 6.53%
- CC1C(C)N1CC(O)Cn1ccnc1[N+](=O)[O-] (stereo not given) — higher, 8.14%
- Cc1ccc(O)cc1 (tested in a mixture with another compound) — higher, -3.08%
- ClCC[N+]12CC[N+](CCCl)(CC1)C2 (tested in a mixture with another compound) — higher, 11.5%
- NC(Cc1cc(Br)c(O)c(Br)c1)C(=O)O (stereo not given) — higher, 9.07%
- NNc1nncn1N — higher, -1.06%
- O=C(O)C[O][Sb][O]CC(=O)O — higher, 2.23%
- OC(CN1CC1)C(O)CN1CC1 (stereo not given) — higher, 3.04%
- c1cc(CCN2CCCCC2)ccn1 — higher, -7.49%
- C=C(C)c1ccccc1 (tested in a mixture with another compound) — higher, 1.7%
- CC1OC(OC2CC(O)C3(CO)C4C(O)CC5(C)C(C6=CC(=O)OC6)CCC5(O)C4CCC3(O)C2)C(O)C(O)C1O (stereo not given) — higher, 2.43%
- CCC1(O)C(=O)OCc2c1cc1n(c2=O)Cc2cc3c(NC(=O)CN)cccc3nc2-1 (stereo not given) — higher, 7.93%
- O=C(O)C(Cc1cnc[nH]1)N1C(=O)c2ccccc2C1=O (stereo not given) — higher, 14.2%
- NCCCN1CCN(c2ccccc2)CC1 — higher, -0.441%
- C(=NCCN1CCOCC1)=NC1CCCCC1 — higher, 6.97%
- O=C(O)c1cc(N=Nc2ccc([As](=O)(O)O)cc2)ccc1O — higher, 3.08%
- CC(=O)OC1=CC2=CCC3C4CCC(=O)C4(C)CC(=O)C3(S)C2(C)CC1 (stereo not given) — higher, -3.78%
- O=C(O)CNCP(=O)(O)O — higher, -1.2%
- CN1CC(C(=O)NC2(C)OC3(O)C4CCCN4C(=O)C(Cc4ccccc4)N3C2=O)C=C2c3cccc4[nH]cc(c34)CC21 (stereo not given) — higher, 6.97%
- CC(Br)CN(CC(C)Br)c1ccc2c(c1)Cc1ccccc1-2 (stereo not given) — higher, 3.41%
- CCC(O)(C(=O)O)c1cc2n(c(=O)c1CO)Cc1cc3ccccc3nc1-2 (stereo not given) — higher, -3.09%
- C[N+]1([O-])C2CCC1CC(OC(=O)C(CO)c1ccccc1)C2 (stereo not given) — lower, -12.1%
- O=S(=O)(O)C(=Cc1ccccc1)c1ccccc1 (tested in a mixture with another compound) — higher, -5.32%
- O=C(O)Cc1ccc([N+](=O)[O-])cc1[N+](=O)[O-] — lower, -15.6%
- CC(c1ccccc1)N1CCN(C(C)c2ccccc2)CC1 (stereo not given) — higher, 2.64%
- O=C(O)CC1OCC=C2CN3CCC45C6=CC(=O)C(=O)C([N+](=O)[O-])=C6NC4C1C2CC35 (stereo not given) — higher, 13.9%
